CYP2C19 inh: human CYP2C19 inhibition; CYP2C19 Supersomes, luciferin-H EGE luminescence, 30 min; 96,000 tested, 21% active; inhibition, % at 5 µM; AID 778;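 active means CYP2C19 inhibition above a set limit at 5 µM in the primary screen, cut at about 50% in these data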;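 further: plate controls were negative control wells for no effect and 2.5 mM tranylcypromine positive control for full effect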
Target sequence (P33261 whole entry, looked up): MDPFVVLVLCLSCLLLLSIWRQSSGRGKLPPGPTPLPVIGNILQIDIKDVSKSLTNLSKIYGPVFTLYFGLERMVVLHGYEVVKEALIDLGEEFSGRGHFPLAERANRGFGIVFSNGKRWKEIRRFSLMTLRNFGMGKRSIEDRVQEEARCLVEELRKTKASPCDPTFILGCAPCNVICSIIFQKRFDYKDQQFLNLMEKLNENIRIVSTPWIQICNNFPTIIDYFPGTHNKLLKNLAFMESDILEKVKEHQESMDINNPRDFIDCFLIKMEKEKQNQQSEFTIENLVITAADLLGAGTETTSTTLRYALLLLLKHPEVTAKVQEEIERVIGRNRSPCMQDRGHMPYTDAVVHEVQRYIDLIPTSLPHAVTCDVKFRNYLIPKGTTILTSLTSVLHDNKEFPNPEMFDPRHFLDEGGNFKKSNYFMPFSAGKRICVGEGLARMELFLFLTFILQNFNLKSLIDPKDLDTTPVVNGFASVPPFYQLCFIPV
CYP2C9 activ: activators of human CYP2C9. P11712. recombinant CYP2C9, luciferin-H conversion, luminescence; hits give high values; factor 1 = untreated enzyme, 0 = blocked. activation factor at 5 µM. 96,000 tested, 1.4% active;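 active means activation factor of 2 or more for CYP2C9 at a 5 µM dose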;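 further: 0 = sulfaphenazole-blocked wells and 1 = vehicle-only wells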
CYP2C9 inh: human CYP2C9 inhibition | 96,000 tested, 20% active | P11712 | inhibition, % at 5 µM | CYP2C9 Supersomes, luciferin-H conversion, luminescence;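 active means blocking of liver enzyme CYP2C9 beyond about 50% at 5 µM, limit read from the data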
CYP2C19 act: increases human CYP2C19 enzyme activity. recombinant CYP2C19, luciferin-H EGE luminescence; hits give high values; 0 = fully inhibited enzyme, 1 = untreated enzyme. activation factor at 5 µM. 96,000 tested, under 10 active. AID 1025;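 active means activation factor of at least 2 at 5 µM in the primary screen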;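 further: 0 = wells with 2.5 mM tranylcypromine and 1 = vehicle-only wells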
* hit, by the source's call. An excerpt weighted towards active compounds, which were near 31% of everything screened.

SMILES	CYP2C19 inh	CYP2C9 activ	CYP2C9 inh	CYP2C19 act
CCCc1cc(-c2nc(N)ncc2-c2ccc3c(c2)OCCCO3)c(O)cc1OC	42.3	0.3	68.3*	0.6
COc1ccc(N2CCN(C(=O)Cn3c(=O)[nH]c4ccsc4c3=O)CC2)cc1	-8.7	1.1	-12.2	1.1
CC(C)Cc1nc2oc3c(N4CCN(CCO)CC4)ncnc3c2c2c1CCCC2	60.2*	0.3	67.3*	0.4
CC1CCC(N2CCN(c3ncccn3)CC2)C1 (stereo unspecified)	46.0	1	3.3	0.5
CC(=O)OC1COC(N2CCc3cc([N+](=O)[O-])ccc32)C(OC(C)=O)C1OC(C)=O (stereo unspecified)	72.3*	0.2	80.6*	0.3
CCn1c2ccccc2c2cc(NC(=O)CSc3nnc(-c4cccc(F)c4)o3)ccc21	90.8*	0.3	69.5*	0.1
CC(C)Sc1nc2c(c(=O)n1C)SC(C)C2 (stereo unspecified)	18.4	0.6	41.0	0.8
CCCCn1c(CN2CCN(C(=O)OCC)CC2)nc2c1c(=O)[nH]c(=O)n2C	10.3	0.8	15.7	0.9
CC(=O)Nc1ccc(S(=O)(=O)Nc2cc(C)c(-n3nc4ccccc4n3)cc2O)cc1	-5.7	1	4.1	1.1
Cc1c(C(=O)NC(C)C)sc2ncn(CC(=O)N3CCC(C)CC3)c(=O)c12	38.7	0.4	62.6*	0.6
CC1(C)Cc2c(C#N)c(NCCCO)nc(-c3ccccc3)c2CO1	20.6	0.4	60.9*	0.8
CS(=O)(=O)N(CC(=O)Nc1ccc2c(c1)OCCO2)Cc1ccc(Cl)cc1	2.3	0.9	5.2	1
O=C(Nc1ccc(Cl)c(Cl)c1)OCCNC(=O)c1cccc(Cl)c1	2.2	0.6	41.2	1
C=CCSc1nc2nc(C)cc(C)n2n1	-7.3	1.2	-20.8	1.1
O=C(Nc1cccc(C(F)(F)F)c1)/C(=C/c1ccco1)NC(=O)c1cccs1	34.3	0.9	12.7	0.7
O=C(O)CC(c1ccc(Cl)cc1)n1cccc1 (stereo unspecified)	-10.1	0.9	8.8	1.1
CCN1CC=C2C(C#N)=C(N)C(C#N)(C#N)C(c3cc(Cl)ccc3Cl)C2C1 (stereo unspecified)	34.2	0.4	58.6*	0.7
CSC1=C(C#N)C(c2ccccc2Cl)C2=C(CCCC2=O)N1 (stereo unspecified)	5.3	0.7	30.1	0.9
CN(CC(=O)O/N=C(\N)c1ccccn1)S(=O)(=O)c1ccc(Br)cc1	6.0	1.2	-23.3	0.9
O=C(c1ccccc1)N1CCN(c2ncnc3sc4c(c23)CCC4)CC1	92.2*	0.2	82.9*	0.1
COc1ccc(CNC(=O)CN(Cc2ccccc2)C(=O)c2csnn2)cc1	31.8	0.7	25.5	0.7
COc1ccc(C)cc1N(C(=O)CNC(=O)c1ccco1)C(C(=O)NC1CCCC1)c1cccnc1 (stereo unspecified)	13.3	0.7	27.4	0.9
COC(=O)c1ccc(C(=O)OC)c(NC(=O)CSc2cccc[n+]2[O-])c1	-15.0	1	-2.8	1.1
COc1cccc(C(=O)N2CCN(C(=O)c3cccc4ccccc34)CC2)c1OC	9.5	0.6	36.3	0.9
COc1ccc(S(=O)(=O)NCc2ccc3c(c2)OCO3)cc1C	99.9*	0.8	24.0	0
SMILES	CYP2C19 inh	CYP2C9 activ	CYP2C9 inh	CYP2C19 act
CCOC(=O)c1cn(CC)c2ccc(Br)cc2c1=O	5.6	2*	-95.7	0.9
Cc1noc2ncnc(Sc3c(Cl)cccc3Cl)c12	97.0*	0.5	52.1*	0
CN(C)c1nc(N)nc(CSc2nnnn2-c2ccccc2)n1	52.2*	0.8	17.2	0.5
CCN=C1SC(CC(=O)NCCc2ccc(OC)cc2)C(=O)N1CC (stereo unspecified)	47.7	0.5	51.3*	0.5
CN(C)c1ccc(C(=O)c2ccccc2)cc1	87.8*	1.1	-9.3	0.1
N#CCCn1c(SCC(=O)NCCc2ccc(F)cc2)nc2ccccc21	82.5*	0.5	46.8	0.2
COC(=O)c1cc(Br)c(=O)n(Cc2ccc(OC)c(OC)c2)c1	45.6	0.5	50.7*	0.5
C/C(=N\O)c1ccc2c3ccccc3n(C)c2c1	34.2	0.5	54.8*	0.7
CCNC(=S)NS(=O)(=O)c1ccc(CC)cc1	-3.7	0.9	14.9	1
O=C(Cn1nc(Cc2cccnc2)c2ccccc2c1=O)N1CCN(C(=O)c2ccco2)CC1	8.1	0.5	49.5	0.9
CSC(=NC#N)N1CCN(c2ccc(Cl)cc2)CC1	85.5*	0.6	43.2	0.1
Cc1ccc(C(=O)NC(N2CCCC2)C(Cl)(Cl)Cl)cc1 (stereo unspecified)	69.0*	0.9	12.5	0.3
CCOC(=O)c1ccc(N2C(=O)c3n[nH]c(C)c3C2c2cccnc2)cc1 (stereo unspecified)	29.9	0.3	67.5*	0.7
